We go through eight molecules from ChEMBL document CHEMBL1961873, “Compounds: GSK PKIS; Assays: Nanosyn kinase panel” (2012).

SMILES strings stand for the structures.

Test [1] has as its target Protein kinase C gamma type (Homo sapiens) (UniProt P05129). As to conditions: at 1 µM.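 Note: each value is an averaged percent inhibition of the enzyme.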
Test [2] concerns the target T1, Protein kinase C iota type (Homo sapiens) (UniProt P41743).
T1 sequence (whole entry): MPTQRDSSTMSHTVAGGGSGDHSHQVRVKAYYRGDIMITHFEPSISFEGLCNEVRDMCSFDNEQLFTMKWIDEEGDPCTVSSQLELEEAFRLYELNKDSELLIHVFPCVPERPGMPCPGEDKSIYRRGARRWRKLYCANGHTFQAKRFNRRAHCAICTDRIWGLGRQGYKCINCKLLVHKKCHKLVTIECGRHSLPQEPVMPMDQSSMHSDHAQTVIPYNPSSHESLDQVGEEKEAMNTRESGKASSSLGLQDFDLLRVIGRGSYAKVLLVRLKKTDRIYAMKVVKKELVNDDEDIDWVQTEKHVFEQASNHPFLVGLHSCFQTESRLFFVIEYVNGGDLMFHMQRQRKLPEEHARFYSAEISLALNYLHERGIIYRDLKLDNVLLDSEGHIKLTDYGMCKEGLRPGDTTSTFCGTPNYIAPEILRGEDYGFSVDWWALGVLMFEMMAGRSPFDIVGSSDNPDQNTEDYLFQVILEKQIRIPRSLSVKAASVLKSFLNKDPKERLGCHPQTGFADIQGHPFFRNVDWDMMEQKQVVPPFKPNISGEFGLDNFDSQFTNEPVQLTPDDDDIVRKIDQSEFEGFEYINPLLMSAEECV
As to conditions: at 0.1 µM.

Test [3] deals with T1, Protein kinase C iota type (Homo sapiens). As to conditions: at 1 µM.
For test [4], the target named is Protein kinase C theta type (Homo sapiens) (UniProt Q04759). To be noted: at 0.1 µM.
Chain of Protein kinase C theta type (Homo sapiens) (Q04759 whole entry, looked up): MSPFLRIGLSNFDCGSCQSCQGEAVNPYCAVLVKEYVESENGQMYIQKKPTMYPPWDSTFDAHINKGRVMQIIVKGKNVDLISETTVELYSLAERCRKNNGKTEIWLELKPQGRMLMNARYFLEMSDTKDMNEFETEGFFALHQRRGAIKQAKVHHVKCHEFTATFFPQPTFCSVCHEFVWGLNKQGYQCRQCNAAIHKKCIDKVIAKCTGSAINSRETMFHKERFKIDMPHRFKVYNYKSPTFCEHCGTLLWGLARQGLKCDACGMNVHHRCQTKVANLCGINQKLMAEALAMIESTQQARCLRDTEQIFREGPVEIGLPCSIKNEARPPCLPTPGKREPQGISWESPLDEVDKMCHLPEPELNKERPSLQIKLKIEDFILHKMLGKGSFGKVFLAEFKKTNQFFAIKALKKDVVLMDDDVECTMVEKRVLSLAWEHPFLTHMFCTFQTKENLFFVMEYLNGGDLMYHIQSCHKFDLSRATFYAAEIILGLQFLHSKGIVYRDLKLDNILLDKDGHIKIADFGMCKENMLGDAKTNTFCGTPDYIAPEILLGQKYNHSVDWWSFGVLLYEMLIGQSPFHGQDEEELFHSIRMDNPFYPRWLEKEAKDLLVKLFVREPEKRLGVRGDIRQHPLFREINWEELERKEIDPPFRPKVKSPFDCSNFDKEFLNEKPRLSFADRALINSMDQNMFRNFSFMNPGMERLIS
For test [5] the target is unchanged. To be noted: at 1 µM.
The target in test [6] is Protein kinase C beta type (Homo sapiens) (UniProt P05771). To be noted: at 0.1 µM.
Chain of Protein kinase C beta type (Homo sapiens) (P05771 2-671 limits assumed): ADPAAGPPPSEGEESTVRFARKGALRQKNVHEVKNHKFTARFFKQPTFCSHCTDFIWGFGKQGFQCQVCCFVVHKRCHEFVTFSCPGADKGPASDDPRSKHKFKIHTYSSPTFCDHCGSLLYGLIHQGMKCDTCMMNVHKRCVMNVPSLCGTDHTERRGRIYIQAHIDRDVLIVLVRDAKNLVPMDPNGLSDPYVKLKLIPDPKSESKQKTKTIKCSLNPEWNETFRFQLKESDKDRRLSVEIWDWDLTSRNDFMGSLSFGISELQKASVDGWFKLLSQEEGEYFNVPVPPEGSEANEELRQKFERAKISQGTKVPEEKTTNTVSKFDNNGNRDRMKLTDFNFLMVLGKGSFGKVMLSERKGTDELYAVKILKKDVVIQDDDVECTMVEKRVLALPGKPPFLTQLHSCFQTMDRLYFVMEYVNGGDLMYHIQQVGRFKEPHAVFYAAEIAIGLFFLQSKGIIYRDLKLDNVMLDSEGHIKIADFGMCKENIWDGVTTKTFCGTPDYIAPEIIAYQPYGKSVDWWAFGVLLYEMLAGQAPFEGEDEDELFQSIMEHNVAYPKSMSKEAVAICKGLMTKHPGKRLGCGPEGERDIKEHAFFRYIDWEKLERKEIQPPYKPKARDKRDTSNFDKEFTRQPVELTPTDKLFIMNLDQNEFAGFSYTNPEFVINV
For test [7] the target is unchanged. As to conditions: at 1 µM.
The target in test [8] is T2, Serine/threonine-protein kinase D1 (Homo sapiens) (UniProt Q15139).
T2 sequence (whole entry): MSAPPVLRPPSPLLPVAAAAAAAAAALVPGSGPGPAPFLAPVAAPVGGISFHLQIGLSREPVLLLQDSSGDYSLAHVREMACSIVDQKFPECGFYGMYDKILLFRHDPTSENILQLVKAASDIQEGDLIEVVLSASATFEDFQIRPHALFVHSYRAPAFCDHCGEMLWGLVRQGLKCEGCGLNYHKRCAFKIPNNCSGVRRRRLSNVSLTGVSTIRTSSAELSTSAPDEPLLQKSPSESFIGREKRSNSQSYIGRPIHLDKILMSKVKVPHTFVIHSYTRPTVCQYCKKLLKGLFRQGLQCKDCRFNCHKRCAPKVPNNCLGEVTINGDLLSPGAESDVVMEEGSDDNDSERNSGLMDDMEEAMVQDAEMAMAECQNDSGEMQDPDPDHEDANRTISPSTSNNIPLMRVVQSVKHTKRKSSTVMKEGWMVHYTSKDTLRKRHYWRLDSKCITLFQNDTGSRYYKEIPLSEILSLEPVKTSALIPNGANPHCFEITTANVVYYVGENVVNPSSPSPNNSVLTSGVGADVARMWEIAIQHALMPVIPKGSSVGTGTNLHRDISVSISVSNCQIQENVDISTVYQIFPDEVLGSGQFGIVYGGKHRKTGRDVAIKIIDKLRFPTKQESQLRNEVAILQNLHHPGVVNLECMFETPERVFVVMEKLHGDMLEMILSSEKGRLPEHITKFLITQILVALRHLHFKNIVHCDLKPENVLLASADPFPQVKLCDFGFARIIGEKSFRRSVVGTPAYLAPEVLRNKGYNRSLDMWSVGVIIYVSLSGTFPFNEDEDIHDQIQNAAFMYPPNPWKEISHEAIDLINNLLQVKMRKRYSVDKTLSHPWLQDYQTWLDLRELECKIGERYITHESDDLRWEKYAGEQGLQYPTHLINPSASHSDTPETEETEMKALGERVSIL
As to conditions: at 0.1 µM.

The target of test [9] is T2, Serine/threonine-protein kinase D1 (Homo sapiens). As to conditions: at 1 µM.
Test [10] addresses T3, Serine/threonine-protein kinase D2 (Homo sapiens) (UniProt Q9BZL6).
T3 sequence (whole entry): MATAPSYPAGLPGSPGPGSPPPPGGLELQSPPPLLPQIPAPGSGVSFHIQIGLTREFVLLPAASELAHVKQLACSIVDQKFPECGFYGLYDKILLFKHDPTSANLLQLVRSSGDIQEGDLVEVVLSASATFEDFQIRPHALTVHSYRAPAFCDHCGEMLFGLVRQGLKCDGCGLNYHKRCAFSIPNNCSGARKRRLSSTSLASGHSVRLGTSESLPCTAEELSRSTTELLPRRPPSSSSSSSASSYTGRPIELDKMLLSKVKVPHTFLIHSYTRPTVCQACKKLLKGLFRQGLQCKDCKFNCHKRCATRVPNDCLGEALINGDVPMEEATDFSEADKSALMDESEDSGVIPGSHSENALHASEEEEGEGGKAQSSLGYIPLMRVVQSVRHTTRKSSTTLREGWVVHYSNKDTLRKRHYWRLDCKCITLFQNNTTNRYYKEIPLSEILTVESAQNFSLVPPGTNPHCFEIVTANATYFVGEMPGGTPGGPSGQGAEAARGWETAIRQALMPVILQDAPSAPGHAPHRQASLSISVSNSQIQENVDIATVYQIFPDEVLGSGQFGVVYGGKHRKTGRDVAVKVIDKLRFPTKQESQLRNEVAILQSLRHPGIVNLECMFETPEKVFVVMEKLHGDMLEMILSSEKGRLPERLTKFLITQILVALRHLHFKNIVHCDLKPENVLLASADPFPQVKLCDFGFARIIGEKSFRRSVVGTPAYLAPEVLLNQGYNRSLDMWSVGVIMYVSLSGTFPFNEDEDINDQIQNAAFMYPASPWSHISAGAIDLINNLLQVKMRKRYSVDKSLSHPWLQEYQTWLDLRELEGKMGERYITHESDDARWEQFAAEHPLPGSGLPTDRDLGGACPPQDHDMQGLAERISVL
To be noted: at 0.1 µM.

Turning to `O=C1Nc2ccc(C(=O)c3ccco3)cc2C1=Cc1cc(Cl)c(O)c(Cl)c1`, the inhibition (as a rule, the change of the read-out against control, counted positive when it falls) in test [1] was 6.26%; in [2] it was 4.4%; in test [3], -0.01%; in [4], 2.45%; in test [5], 7.59%; in test [6], 1.83%. Moreover, the inhibition in [7] was determined as 3.01%; in [8], 2.76%; in test [9] it was 6.32%; in [10], 2.72%.

With `CCN1CCC(CC(=O)Nc2n[nH]c3nc(-c4cccs4)c(Br)cc23)CC1`, the inhibition in [1] was 1.17%; in test [2] it was -1.06%; in test [3] it was -1%; in test [4], -1.26%; in [5], -0.68%; in test [6], -1.4%. Moreover, the inhibition is 2.84% in test [7], -1.83% in test [8], -1.4% in test [9] and -2.1% in test [10].

For `CS(=O)(=O)CCNCc1ccc(-c2ccc3ncnc(Nc4ccc(OCc5ccccc5)c(Cl)c4)c3c2)o1`, the inhibition in test [1] was 0.93%; in test [2], 0.76%; in test [3], 1.11%; in test [4] it was 0.62%; in test [5], 0.16%; in [6], -0.28%. Further, the inhibition in [7] was 0.08%; in test [8], -0.53%; in test [9] it was 0.36%; in [10], -0.95%.

Regarding `COc1ccc2cc(-c3c(-c4ccncc4)nc(-c4ccc([S+](C)[O-])cc4)n3C)ccc2c1` (stereo not given), the inhibition in test [1] stood at 0.94%; in test [2], 0.48%; in test [3], 2.02%; in test [4], 1.01%; in [5] it was 0.27%; in test [6] it was 0.67%. The inhibition in test [7] was determined as 3.79%; in [8], 2.99%; in [9], 5.01%; in [10] it was 3.94%.

Take `CC1=C(C(=O)Nc2ccc3[nH]ncc3c2)C(c2ccc(F)cc2)NC(=O)N1` (stereo not given): the inhibition in test [1] worked out at 2.9%; in test [2], 1.83%; in test [3] it was 1.22%; in test [4] it was 1.63%; in test [5] it was 3.15%; in test [6], 1.62%. In addition, the inhibition in [7] turned out to be 1.76%; in test [8] it was 3.15%; in test [9], 8.16%; in test [10], 3.76%.

Regarding `O=C1NC(=O)C(c2ccccc2Cl)=C1Nc1cccc(O)c1`, the inhibition in test [1] turned out to be 1.06%; in test [2], 1.73%; in test [3] it was 3.13%; in test [4], 1.38%; in test [5], 3.85%; in [6], 2.15%. For the same molecule, the inhibition was 14.5% in test [7], 2.34% in test [8], 4.55% in test [9] and 1.91% in test [10].

For the molecule `[O-][S+]1CCN(Cc2ccc(-c3ccc4ncnc(Nc5ccc(OCc6ccccc6)c(F)c5)c4c3)o2)CC1`, the inhibition in test [1] is -0.2%; in test [2] it was 1.01%; in [3] it was 1.01%; in test [4] it was 0.77%; in test [5] it was -0.73%; in test [6] it was 0.35%. The inhibition came to 0.5% in [7], 2.32% in [8], 4.27% in test [9] and 3.5% in [10].

In the case of `Nc1nc(-c2ccc3c(c2)C(=Cc2cc(Br)c(O)c(Br)c2)C(=O)N3)cs1`, the inhibition was 2.01% in [1]; 0.79% in test [2]; 0.34% in test [3]; -1.06% in test [4]; 0.33% in test [5]; -0.52% in test [6]. Moreover, the inhibition was 1.78% in test [7], -1.69% in test [8], -1.78% in test [9] and -2.06% in test [10].
